According to PubChem BioAssay AID1745851 (National Center for Advancing Translational Sciences (NCATS), 2022):
Some of the results follow. Inconclusive results are not listed. The source made the active and inactive calls. The call rests on the fitted dose curve; in most records, active means well fitted inhibition curve with a large enough effect; inconclusive means small, poorly fitted or top-dose-only effect; inactive means flat fitted curve, though single readings scatter.

Assay: Counterscreen for Target Class Profiling of Small Molecule Inhibitors of Methyltransferases
Settings: MTase-Glo coupled enzymes, SAH conversion luminescence, no MTase; series mostly up to 57.3 µM; activity change, negative = inhibition: at the top concentration
Text: PI: Matthew D. Hall Ph.D. and Quinlin M. Hanson Ph.D. National Center for Advancing Translational Sciences (NCATS) National Institute of Health (NIH) Rockville, MD Target class profiling (TCP) is a chemical biology approach amenable to investigating understudied biological targets. TCP is achieved by developing a generalizable assay platform and applying it to screen a curated set of compound libraries against representative members of a target class. Small molecule methyltransferases (SMMTase) are a subclass of methyltransferase that act on metabolites to modulate signaling pathways, metabolize xenobiotics, or balance the available methyl pool. We screened four curated libraries totaling 27,574 unique compounds against the SMMTases nicotinamide N-methyltransferase (NNMT), phenylethanolamine N-methyltransferase (PNMT), histamine N-methyltransferase (HNMT), glycine N-methyltransferase (GNMT), catechol O-methyltransferase (COMT), and guanidinoacetate N-methyltransferase (GAMT). The data generated by this TCP can be leveraged for informed tool molecule development. For example, in the associated publication we identified a chemotype of HNMT-selective inhibitors. Additionally, we identified a putative SMMTase-selective inhibitor with potential as a tool molecule for studying broader methyltransferase biology. High-through put screening assays were developed at the National Center for Advancing Translational Science (NCATS) for the enzymes NNMT, PNMT, HNMT, GNMT, COMT, and GAMT. Enzymatic activity was measured as a function of SAM cofactor conversion using the MTase Glo kit (Promega) for all enzymes. All assays were performed in 1536-well format with substrates and SAM concentrations at KM values. Enzyme concentration and assay timing were optimized for 10-20% SAM conversion. Initial screening of 27,574 compounds was done as single-point assays using the highest compound concentration (40 uM). 1,434 compounds were identified as hits (at least 50% inhibition) under these conditions. These compounds were replated in 11-point dose response and assayed against NNMT, PNMT, HNMT, GNMT, COMT, GAMT, and a counter-assay. The IC50 and efficacy (maximal response) values were determined for each dose-response curve. These values are also accounted for in the area under the curve (AUC) values.
PROTOCOL TABLE (as described by Inglese J, Shamu CE and Guy RK. 2007) SEQUENCE No. (e.g., 1, 2, 3, etc.); PARAMETER (e.g., Cells, Incubation, Reagent, etc.); VALUE; DESCRIPTION. 1; Reagent; 3 uL; SAH (16 uM) in reaction buffer, columns 1-48. 2; Reagent; 1 uL; SAM (4x) in reaction buffer, columns 1-48. 3; Controls; 23 nL; DMSO in column 4; sinefungin in DMSO (0 uM - 40 uM) in 7-point 1:2 dilution series (n = 2) in column 2. 4; Compounds; 23 nL; Columns 5-48. 5; Time; 20 min; Incubation. 6; Reagent; 1 uL; MTase-Glo reagent (5X), columns 1-48. 7; Time; 30 min; Incubation. 8; Reagent; 5 uL; MTase-Glo Detection reagent, columns 1-48. 9; Time; 30 min; Incubation. 10; Detection; Luminescence; ViewLux uHTS Microplate Imager (PerkinElmer). NOTES (numbers refer to Sequence numbers above) 1, 2. White Medium Binding 1536-well plates (white, flat bottom, medium binding Cat# AWK010000A, Aurora Microplates, Scottsdale, AZ); Reaction buffer: 50 mM Tris, pH 8.0, 3 mM MgCl2, 1 mM EDTA, 50 mM NaCl, 1 mM DTT, and 0.1 mg/mL BSA; refer to tables 2 and S1 for specific reagent concentrations. 3, 4. Pintool transfer 5, 7, 9. Room temperature 5. Final reaction conditions: 1 uM SAH, 4 uM SAM, 50 mM Tris, pH 8.0, 3 mM MgCl2, 1 mM EDTA, 50 mM NaCl, 1 mM DTT, and 0.1 mg/mL BSA. 7. Conversion of SAH to ADP; MTase Glo Kit (Promega, Madison, WI). 9. Conversion of ADP to ATP and detection by UltraGlo luciferase; MTase Glo Kit (Promega, Madison, WI). 10. Settings: 20 s exposure, 1X binning, high gain, medium speed. REFERENCES: Inglese J, Shamu CE and Guy RK, Reporting data from high throughput screening of small molecule libraries, Nature Chemical Biology, 2007, 3(8): 438-441. doi.org/10.1038/nchembio0807-438. […]
On the % scale 0 is the no-effect control and ±100 the full control effect.

Question: For `CC1(C)[C@H](Cc2cc(-c3ccccc3)on2)C[C@@H]1NCC1CC1`, which “activity change, negative = inhibition” value is on record?
Answer: -2.14% [at 85.7 µM] (inactive)

Question: Which “activity change, negative = inhibition” value does the source give for `CCCS(=O)(=O)N1CCCC(Cn2c(C)nc3cccnc32)C1` (configuration not stated) here?
Answer: 0.0698% (inactive)

Question: With `CCCc1sc(NC(=O)C[C@H]2NC(=O)c3ccccc3NC2=O)nc1C(=O)OC` as the compound, how does the “activity change, negative = inhibition” value read?
Answer: -0.625% (inactive)

Question: With `O=C(Nc1ccc2ncnc(N3CCCCC3)c2c1)C1CCCCC1` as the compound, how does the Potency read?
Answer: 9.61 µM (active)

Question: With `COc1ccccc1-c1[nH]nc2ncc(C(=O)N3CCN(Cc4ccccc4)CC3)nc12` as the compound, how does the “activity change, negative = inhibition” value read?
Answer: -1.28% [at 85.7 µM] (inactive)

Question: With `CC(C)CCN1CC2(CCCN(C(=O)c3ccn(C)c(=O)c3)C2)CCC1=O` (configuration not stated) as the compound, how does the “activity change, negative = inhibition” value read?
Answer: 3.19% (inactive)

Question: With `Cc1cnc(C2CCC2)n1C1CCN(C(=O)CCC2CCCC2)CC1` as the compound, how does the “activity change, negative = inhibition” value read?
Answer: -6.67% (inactive)

Question: For `Cn1ccc(Nc2cc3c(cn2)CN(CCc2ccccc2)CCN3)n1`, which “activity change, negative = inhibition” value is on record?
Answer: -2.16% [at 85.7 µM] (inactive)

Question: For `CCOc1ccccc1CN1CCC(Cc2nc(-c3cccnc3)n[nH]2)C1` (configuration not stated), which “activity change, negative = inhibition” value is on record?
Answer: -2.28% (inactive)

Question: For `COc1ccc(-c2nc3ccncc3[nH]2)cc1`, which “activity change, negative = inhibition” value is on record?
Answer: -1.57% [at 114 µM] (inactive)

Question: With `CC(C)c1nccn1CCCNc1nc(-c2ccncc2)nc2c1cnn2C` as the compound, how does the “activity change, negative = inhibition” value read?
Answer: 1.89% (inactive)

Question: With `COc1cc2c(cc1O)NC(=O)CC2c1cn[nH]c1-c1cc(C)ccc1C` (configuration not stated) as the compound, how does the “activity change, negative = inhibition” value read?
Answer: 0.234% (inactive)
